# Data as given in PubChem BioAssay (NCATS).
# Records with an inconclusive call do not appear. Calls of active or inactive are those of the source. The call rests on the fitted dose curve; in most records, active means well fitted curve in the direction sought with a large enough effect; inconclusive means small, poorly fitted or top-dose-only effect, or another doubt; inactive means no such curve, though single readings can be large; an effect the other way counts as inactive or inconclusive.
# Key:
# [1] = Quantitative High-Throughput drug screen in 47 multiple myeloma cell lines against the NCATS MIPE library collection: Delta47_JCRB cell viability assay (AID 1918925; further: nearly all actives have a fitted effect of over 45% in size)
# Method in brief: (§1)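 qHTS of the MIPE 4.0 collection: 500 myeloma cells/well, 48 h drug exposure at 37C in 5% CO2, then CellTiter-Glo for 5 min at room temperature before luminescence reading.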
# [2] = Quantitative High-Throughput drug screen in 47 multiple myeloma cell lines against the NCATS MIPE library collection: AMO1_DSMZ cell viability assay (AID 1918927; further: nearly all actives have a fitted effect of over 30% in size)
# Method in brief: as §1
# [3] = Quantitative High-Throughput drug screen in 47 multiple myeloma cell lines against the NCATS MIPE library collection: ARD_JJKsccE7 cell viability assay (AID 1918929;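 on viability: 100% = DMSO-only wells and 0% = media-only wells without cells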)
# Method in brief: as §1
# [4] = Quantitative High-Throughput drug screen in 47 multiple myeloma cell lines against the NCATS MIPE library collection: Karpas620_DSMZ cell viability assay (AID 1918959); further: nearly all actives have a fitted effect of over 30% in size;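 on viability (% of DMSO): 100% = DMSO-only wells and 0% = cell-free media-only wells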
# Method in brief: (§2)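 Inhibition of cell viability is measured here. Each line was plated at 500 cells per well, treated with MIPE 4.0 drugs, kept 48 hours at 37C, then assayed for ATP content by CellTiter-Glo luminescence.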
# [5] = Quantitative High-Throughput drug screen in 47 multiple myeloma cell lines against the NCATS MIPE library collection: Karpas417_ECACC cell viability assay (AID 1918961); details: Karpas417 myeloma viability, CellTiter-Glo ATP luminescence, 48 h; viability (% of DMSO): at 45.8 µM (top of the series);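 on viability (% of DMSO): 100% = DMSO only wells and 0% = media only wells without cells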
# Method in brief: as §1
# [6] = Quantitative High-Throughput drug screen in 47 multiple myeloma cell lines against the NCATS MIPE library collection: KHM11_PLB cell viability assay (AID 1918962); further: nearly all actives have a fitted effect of over 35% in size
# Method in brief: as §2
# [7] = Quantitative High-Throughput drug screen in 47 multiple myeloma cell lines against the NCATS MIPE library collection: EJM_DSMZ cell viability assay (AID 1918926; further: nearly all actives have a fitted effect of over 30% in size)
# Method in brief: as §1
# [8] = Quantitative High-Throughput drug screen in 47 multiple myeloma cell lines against the NCATS MIPE library collection: KMM1_JCRB cell viability assay (AID 1918960); further: nearly all actives have a fitted effect of over 30% in size
# Method in brief: (§3)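 Myeloma cells, 500 per well, were exposed to MIPE 4.0 drugs by pin transfer for 48 h at 37 °C, 5% CO2. Viability was read as ATP luminescence with CellTiter-Glo, normalised to DMSO-only (100%) and medium-only (0%) wells.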
# [9] = Quantitative High-Throughput drug screen in 47 multiple myeloma cell lines against the NCATS MIPE library collection: JIM3_ECACC cell viability assay (AID 1918963; further: nearly all actives have a fitted effect of over 35% in size)
# Method in brief: as §2
# [10] = Quantitative High-Throughput drug screen in 47 multiple myeloma cell lines against the NCATS MIPE library collection: ARP1_JJKsccF8 cell viability assay (AID 1918928; further: nearly all actives have a fitted effect of over 40% in size)
# Method in brief: as §3
# [11] = Quantitative High-Throughput drug screen in 47 multiple myeloma cell lines against the NCATS MIPE library collection: JIM1_ECACC cell viability assay (AID 1918964)
# Method in brief: as §1
# Potency means the concentration at half of the fitted maximal effect.
Compound,Potency [1],Potency [2],Potency [3],Potency [4],Potency [5],Potency [6],Potency [7],Potency [8],Potency [9],Potency [10],Potency [11],viability (% of DMSO) [5]
COC(=O)C=CC(=O)OC,1.32 µM (active),inactive,1.18 µM (active),inactive,4.18 µM (active),18.7 µM (active),,,,,,
CCc1cc(C(C)=NOCc2ccc(C3CCCCC3)c(C(F)(F)F)c2)ccc1CN1CC(C(=O)O)C1,20.9 µM (active),,4.69 µM (active),,0.059 µM (active),,,,,,,
CC[C@H]1OC(=O)[C@H](C)[C@@H](O[C@H]2C[C@@](C)(OC)[C@@H](O)[C@H](C)O2)[C@H](C)[C@@H](O[C@@H]2O[C@H](C)C[C@H](N(C)C)[C@@H]2O)[C@](C)(OC)C[C@@H](C)C(=O)[C@H](C)[C@@H](O)[C@]1(C)O,inactive,inactive,,inactive,inactive,,inactive,inactive,inactive,,,
O=C(O)C(=O)Nc1cccc(C2=NN=N[N]2)c1,inactive,inactive,inactive,inactive,inactive,,inactive,inactive,inactive,inactive,,
O=C(NNC(=O)c1ccc(CNS(=O)(=O)c2ccc(F)c(Cl)c2)cc1)c1ccccc1,,inactive,inactive,inactive,,inactive,inactive,inactive,inactive,inactive,,
COc1ccc(S(=O)(=O)Nc2cc(-c3c(O)ccc4ccccc34)c(O)c3ccccc23)cc1,9.35 µM (active),14.8 µM (active),5.26 µM (active),1.66 µM (active),1.66 µM (active),14.8 µM (active),23.5 µM (active),8.33 µM (active),9.35 µM (active),11.8 µM (active),3.32 µM (active),
COC(=O)[C@@H]1[C@H]2C[C@@H]3c4[nH]c5ccccc5c4CCN3C[C@@H]2CC[C@@H]1O,inactive,inactive,inactive,,,,inactive,inactive,inactive,inactive,,
N=c1ccn2c(n1)O[C@H]1[C@@H](O)[C@@H](CO)O[C@H]12,,,,16.6 µM (active),,,inactive,10.5 µM (active),inactive,0.332 µM (active),inactive,
COc1cc(OC)cc(-c2ccc3ncc4ccc(=O)n(-c5ccc(N6CCNCC6)c(C(F)(F)F)c5)c4c3c2)c1,1.48 µM (active),1.18 µM (active),2.64 µM (active),4.69 µM (active),2.35 µM (active),5.9 µM (active),5.9 µM (active),2.96 µM (active),10.5 µM (active),3.32 µM (active),3.72 µM (active),
Cc1ccc([N+](=O)[O-])cc1S(=O)(=O)N(C)N=Cc1cnc2ccc(Br)cn12,,0.0148 µM (active),0.0118 µM (active),0.0264 µM (active),,,0.0235 µM (active),0.0118 µM (active),0.0105 µM (active),,0.001 µM (active),
CC(=O)NC(CS)C(=O)O (centres undefined),inactive,,inactive,,,inactive,inactive,inactive,inactive,,,
CN1CCCN(C(=O)c2cccc(-c3ccc(C=C4C(=O)Nc5ccc(Cl)cc54)o3)c2)CC1,,7.43 µM (active),8.33 µM (active),9.35 µM (active),3.72 µM (active),,,18.7 µM (active),26.4 µM (active),16.6 µM (active),6.62 µM (active),
Cc1cn([C@@H]2O[C@H](CO)[C@@H](O)[C@H]2F)c(=O)[nH]c1=O,inactive,inactive,inactive,inactive,,,inactive,,inactive,,,
N#CC(=C(O)c1ccc(Cl)cc1Cl)c1nc2cc(Cl)ccc2c(=O)[nH]1,inactive,1.05 µM (active),inactive,,,inactive,inactive,inactive,inactive,,,
C[C@]12CC[C@@H]3c4ccc(O)cc4CC[C@H]3[C@H]1CC[C@H]2O,,14.8 µM (active),,4.18 µM (active),,4.69 µM (active),,,14.8 µM (active),,5.9 µM (active),
Cc1[nH]c(C=C2C(=O)Nc3ccccc32)c(C)c1CCC(=O)O,4.69 µM (active),1.48 µM (active),20.9 µM (active),18.7 µM (active),23.5 µM (active),,5.9 µM (active),13.2 µM (active),,,2.96 µM (active),
COc1cc(OC)c(C=CS(=O)(=O)Cc2ccc(OC)c(NCC(=O)O)c2)c(OC)c1,0.148 µM (active),0.0332 µM (active),0.0743 µM (active),,1.18 µM (active),,,0.0743 µM (active),0.209 µM (active),,0.0372 µM (active),
O=c1[nH]c(=O)n([C@H]2C[C@@H](O)[C@@H](CO)O2)cc1C=CBr,inactive,inactive,,inactive,,,inactive,inactive,inactive,inactive,inactive,90.1% (active)

Compound,Potency [1],Potency [2],Potency [3],Potency [4],Potency [5],Potency [6],Potency [7],Potency [8],Potency [9],Potency [10],Potency [11],viability (% of DMSO) [5]
COc1ccc(CCC(=O)c2c(O)cc(O[C@@H]3O[C@H](CO)[C@@H](O)[C@H](O)[C@@H]3O[C@@H]3O[C@@H](C)[C@H](O)[C@@H](O)[C@@H]3O)cc2O)cc1O,,inactive,inactive,inactive,inactive,,inactive,,18.7 µM (active),,,
COc1cccc2c1C(=O)c1c(O)c3c(c(O)c1C2=O)C[C@@](O)(C(C)=O)C[C@H]3O[C@H]1C[C@H](N)[C@H](O)[C@H](C)O1,0.0418 µM (active),0.118 µM (active),0.235 µM (active),0.0662 µM (active),0.0469 µM (active),0.235 µM (active),0.105 µM (active),0.0743 µM (active),0.0935 µM (active),0.059 µM (active),0.0743 µM (active),
CC(=O)C1=C(O)C=C2Oc3c(C(C)=O)c(O)c(C)c(O)c3C2(C)C1=O (centres undefined),inactive,,,,,inactive,inactive,inactive,inactive,inactive,,
CCN1CCN(C(=O)N[C@H](C(=O)N[C@@H]2C(=O)N3C(C(=O)O)=C(CSc4nnnn4C)CS[C@@H]23)c2ccc(O)cc2)C(=O)C1=O,inactive,inactive,inactive,,,inactive,inactive,inactive,inactive,inactive,,
CC1(C)[C@H](O[C@H]2O[C@H](C(=O)O)[C@@H](O)[C@H](O)[C@H]2O[C@@H]2O[C@H](C(=O)O)[C@@H](O)[C@H](O)[C@H]2O)CC[C@@]2(C)[C@H]1CC[C@]1(C)[C@H]2C(=O)C=C2[C@H]3C[C@@](C)(C(=O)O)CC[C@]3(C)CC[C@]21C,inactive,inactive,,inactive,inactive,,,inactive,,inactive,,
CCCNC(=O)[C@H]1O[C@H]1C(=O)N[C@H](C(=O)N1CCC[C@@H]1C(=O)OC)C(C)CC (some centres undefined),13.2 µM (active),4.69 µM (active),,5.9 µM (active),2.96 µM (active),33.2 µM (active),5.9 µM (active),9.35 µM (active),16.6 µM (active),8.33 µM (active),,
C=CCNC1=C2C[C@@H](C)C[C@H](OC)[C@@H](O)[C@@H](C)C=C(C)[C@H](OC(N)=O)[C@@H](OC)C=CC=C(C)C(=O)NC(=CC1=O)C2=O,1.05 µM (active),0.0935 µM (active),0.0935 µM (active),1.87 µM (active),,0.59 µM (active),4.18 µM (active),0.148 µM (active),2.64 µM (active),0.148 µM (active),0.662 µM (active),
OC[C@@H](O)[C@@H](O)[C@H](O)[C@@H](O)CO,,5.9 µM (active),,inactive,,,inactive,inactive,,inactive,inactive,
CC(C)(O)Cn1c(NC(=O)c2ccc(-c3cn[nH]c3)s2)nc2cc(CN3CCOCC3)ccc21,0.833 µM (active),0.469 µM (active),0.469 µM (active),0.662 µM (active),0.118 µM (active),0.296 µM (active),1.05 µM (active),0.743 µM (active),,,0.418 µM (active),
Cn1cc(C=CC(=O)c2cccc(F)c2)cc1C=CC(=O)NO,18.7 µM (active),18.7 µM (active),16.6 µM (active),13.2 µM (active),13.2 µM (active),inactive,,16.6 µM (active),,16.6 µM (active),,
CCCCCCCCCCCC(CC1OC(=O)C1CCCCCC)OC(=O)C(CC(C)C)NC=O (centres undefined),,inactive,inactive,inactive,,inactive,inactive,inactive,inactive,inactive,inactive,
CC(=O)N[C@@H]1[C@H](O[C@@H]2c3ccc(c(Cl)c3)Oc3cc4cc(c3O[C@H]3O[C@H](CO)[C@@H](O)[C@H](O)[C@H]3NC(=O)CCCCCCCC(C)C)Oc3ccc(cc3Cl)C[C@H]3NC(=O)[C@H](N)c5ccc(O)c(c5)Oc5cc(O)cc(c5)[C@H](NC3=O)C(=O)N[C@H]4C(=O)N[C@H]3C(=O)N[C@@H]2C(=O)N[C@@H](C(=O)O)c2cc(O)cc(O[C@H]4O[C@H](CO)[C@@H](O)[C@H](O)[C@H]4O)c2-c2cc3ccc2O)O[C@H](CO)[C@@H](O)[C@@H]1O,,inactive,inactive,inactive,,,inactive,inactive,inactive,inactive,,
C=C1CCC2[C@](C)(CO)C(O)CC[C@]2(C)C1CC=C1C(=O)OCC1O (some centres undefined),inactive,,inactive,inactive,,inactive,inactive,inactive,,inactive,,
C=C1C[C@@]2(O)O[C@@]3(C[C@H]2C(C)C)[C@H](C)CC[C@H]13,inactive,inactive,inactive,inactive,,,inactive,,inactive,inactive,,
CC[C@@]1([C@@H]2O[C@@H]([C@H]3O[C@@](O)(CO)[C@H](C)C[C@H]3C)C[C@H]2C)CC[C@H]([C@]2(C)CC[C@]3(C[C@H](O)[C@@H](C)[C@@H]([C@@H](C)[C@@H](OC)[C@H](C)C(=O)O)O3)O2)O1,0.457 µM (active),0.0575 µM (active),0.911 µM (active),,,0.512 µM (active),2.04 µM (active),,0.229 µM (active),,0.0645 µM (active),
Cc1nc(NC(=O)N2CCC[C@@H]2C(N)=O)sc1-c1ccnc(C(C)(C)C(F)(F)F)c1,1.66 µM (active),,,,,,,,,0.418 µM (active),,
CC(C=CC(=O)NO)=C[C@@H](C)C(=O)c1ccc(N(C)C)cc1,,0.235 µM (active),0.264 µM (active),0.418 µM (active),0.105 µM (active),0.372 µM (active),0.469 µM (active),0.209 µM (active),0.743 µM (active),0.209 µM (active),0.296 µM (active),
